Test results as given in the supplement of paper PMC3898565.
Where “and” joins values, the source holds several entries; their conditions need not be identical. Identical values can stand only once. Counter-ions that a name gives are not always drawn. ± gives the uncertainty stated by the source.

System: U87
Experiment: cell viability relative to vehicle control; higher = less growth inhibition (less active)
Conditions: 10 µM; 72 h
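Further: viable cell number estimated from Alamar Blue fluorescence read at 560/90, part of a single-dose primary screen of an FDA-approved drug library.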

| SMILES | cell viability |
| --- | --- |
| NC1=NC(=O)C(c2ccccc2)O1 (stereo not given) [Pemoline] | 102.8 ± 0.87% |
| NCCc1ccccn1 | 104 ± 1.4% |
| C[C@]12CC[C@H](O)CC1=CC[C@@H]1[C@@H]2CC[C@@]2(C)[C@H]1CC[C@]2(C)O | 127 ± 3.6% |
| COc1cc2c(cc1OC)[C@@]13CCN4CC5=CCO[C@H]6CC(=O)N2[C@H]1[C@H]6[C@H]5C[C@H]43 [Brucine] | 107 ± 1.1% |
| COc1ccc(C(CN(C)C)C2(O)CCCCC2)cc1 (stereo not given) | 103 ± 1.8% |
| Oc1cc2c(cc1O)[C@H]1c3ccccc3CN[C@@H]1CC2 | 109 ± 1.4% |
| CCN(C(C)=O)c1cccc(-c2ccnc3c(C#N)cnn23)c1 [Zaleplon] | 111.7 ± 0.3% |
| C[N+]1(CCC(C(N)=O)(c2ccccc2)c2ccccc2)CCCCC1 | 102 ± 1.4% |
| Cc1ncc2n1-c1ccc(Cl)cc1C(c1ccccc1F)=NC2 | 102.2 ± 0.87% |
| CC[C@@H]1C=CC=CC[C@H](C)[C@@H](O)[C@@H](C)C(=O)[C@H](C)[C@@H](O)[C@H](C)C(=O)[C@H](C)[C@@H](O)[C@H](C)C=CC(=O)O[C@H]2[C@@H](C)[C@@H](CC1)O[C@@]1(CC[C@@H](C)[C@@H](C[C@H](C)O)O1)[C@@H]2C | 109 ± 11% |
| O=C1Nc2ccc(Cl)cc2C(c2ccccc2Cl)=NC1O (stereo not given) [Lorazepam] | 105.6 ± 0.26% |
| Oc1ccc2c3c1O[C@H]1[C@@H](O)CC[C@@]4(O)[C@@H](C2)N(CC2CCC2)CC[C@]314 [Nalbuphine] | 99.2 ± 7.3% |
| CNC1=Nc2ccc(Cl)cc2C(c2ccccc2)=[N+]([O-])C1 | 104 ± 1.7% |
| C=C(C)CN1CC[C@]23c4c5ccc(O)c4O[C@H]2c2[nH]c4ccccc4c2C[C@@]3(O)C1C5 | 101 ± 1.4% |
| c1ccc(Cn2ccnc2)cc1 | 105 ± 1.2% |
| CCCCC/C=C\C/C=C\C/C=C\C/C=C\CCCC(=O)Nc1ccc(O)cc1 | 100.5 ± 0.91% |
| CCN(CC)CCOC(=O)C(O)(c1ccccc1)c1ccccc1 | 101 ± 3.5% |
| CN1CC[C@]23CCCC[C@H]2[C@H]1Cc1ccc(O)cc13 | 101.4 ± 0.14% |

| SMILES | cell viability |
| --- | --- |
| COc1ccc2[nH]cc(CCN)c2c1 [5-Methoxytryptamine] | 109 ± 1.3% |
| COc1ccc2c(c1)[C@]13CCCC[C@@H]1[C@H](C2)N(C)CC3 [d-3-Methoxy-N-methylmorphinan hydrobromide] | 103 ± 1.2% |
| CN1CC[C@]2(c3cccc(O)c3)Cc3nc4ccccc4cc3C[C@H]2C1 | 103 ± 1.4% |
| C[C@]12C/C(=C/O)C(=O)C[C@@H]1CC[C@@H]1[C@@H]2CC[C@@]2(C)[C@H]1CC[C@]2(C)O [Oxymetholone] | 113 ± 2.5% |
| O=c1c2ccccc2[se]n1-c1ccccc1 | 107 ± 1.6% |
| FC(F)(F)c1cccc(N2CCNCC2)c1 | 109 ± 1.2% |
| CC[C@@H](C(N)=O)N1CCCC1=O | 110 ± 12% |
| COc1cc(N)c(Cl)cc1C(=O)NC1CN2CCC1CC2 (stereo not given) [Zacopride] | 101.7 ± 0.79% |
| CC[C@]1(O)CC[C@H]2[C@@H]3CCC4=CCCC[C@@H]4[C@H]3CC[C@@]21C [Ethylestrenol] | 101.7 ± 0.91% |
| CC(NC(C)(C)C)C(=O)c1cccc(Cl)c1 (stereo not given) | 105% and 107% |
| C[C@]12CC[C@H]3[C@@H](CCC4=CC(=O)CC[C@@]43C)[C@@H]1CC[C@@H]2O [Testosterone] | 107 ± 1.6% |
| O=C1CN=C(c2ccccc2)c2cc([N+](=O)[O-])ccc2N1 [Nitrazepam] | 103.3 ± 0.55% |
| C[C@H]1CCC[C@H](O)CCCCCc2cc(O)cc(O)c2C(=O)O1 | 107 ± 2.7% |
| CCCN1C[C@H](CSC)C[C@@H]2c3cccc4[nH]cc(c34)C[C@H]21 [Pergolide] | 109.4 ± 1% |
| CN1C(=O)CN=C(c2ccccc2)c2cc([N+](=O)[O-])ccc21 [Nimetazepam] | 108 ± 2.6% |
| C[C@]12Cc3c[nH]nc3C[C@@H]1CC[C@@H]1[C@@H]2CC[C@@]2(C)[C@H]1CC[C@]2(C)O [Stanozolol] | 107 ± 2.4% |
| N=C(NCc1ccc(Cl)cc1)SCCCc1c[nH]cn1 [Clobenpropit] | 102 ± 1.4% |
